Measured values taken from PubChem BioAssay (Tox21).
“And” between values parts separate entries of the source, which are not always exact repeats. Equal values may be shown once. Results filed as inconclusive are left out. Where a call stands in place of a potency, no number is given. A structure can be active in one record and inactive in another. The source made the active and inactive calls. Calls come from the whole dose curve; as a rule, active = well fitted cell-killing curve with a large enough effect in the repeat runs; inconclusive = weak or mixed curves, or effect the other way; inactive = flat fitted curve, though single readings scatter.

Assay: qHTS assay to identify small molecule agonists of the sonic hedgehog signaling (Shh) pathway - cell viability counter screen (AID 1259366); note: nearly all actives have a fitted effect of over 50% in size
Details: NIH/3T3 Gli1-Luc viability, CellTiter-Fluor, 24 h; series mostly up to 92.4 µM; viability change, negative = cytotoxic: at the top concentration
Source text: National Center for Advancing Translational Sciences [NCATS]
NIH Chemical Genomics Center [NCGC]
U.S. Environmental Protection Agency [EPA]
National Institutes of Environmental Health Sciences [NIEHS]
National Toxicology Program [NTP]
U.S. Food and Drug Administration [FDA]
The sonic hedgehog (Shh) pathway is essential for normal embryonic development. Dysregulation of the Shh pathway can cause severe developmental defects in organs. Therefore chemicals that interfere with the pathway are potential developmental toxicants. A cell line designated 3T3Gli1-Luc (DMB/OARSA/CFSAN/FDA, Laurel, MD), a NIH/3T3 derived clone containing stably integrated Gli1-Luc reporter is used to detect chemical interference of the Shh pathway, by changes in the expression of the firefly Luc gene under the control of the Gli1 transcriptional response element. This cell line was used to screen Tox21 libraries for identifying and prioritizing the potential developmental toxicants that interfere Shh pathway. The cytotoxicity of the compounds was tested in parallel by measuring the cell viability using CellTiter-Fluor assay system (Promega, Madison, WI) in the same wells.
Tox21 Assay Protocol Summary:
3T3 Gli1-Luc cells were dispensed at 2,000 per well in 5uL of culture medium into white solid bottom 1536-well plates (Greiner Bio-One, Monroe, NC) using a Multidrop Combi (Thermo Scientific, Waltham, MA) dispenser. The assay plates were incubated at 37 C and 5% CO2 for 4hr, and then 23nL of compounds dissolved in DMSO and positive control were transferred using a Pintool station (Wako, San Diego, CA). The assay plates were incubated at 37C and 5% CO2 for 24hr. For viability read, after 23hr of compound treatment, 1uL of CellTiter-Fluor reagent (Promega Corporation, Madison, WI) was added to each well of the assay plates using Flying Reagent Dispenser (FRD, Aurora Discovery, San Diego, CA) and incubated the assay plates at 37C for 1hr. The fluorescence signal was quantified using a ViewLux plate reader (Perkin Elmer, Shelton, CT).
Potency is the fitted concentration of half-maximal effect.

Compound | viability change, negative = cytotoxic | Potency
C=CCc1ccc2c(c1)OCO2 | 5.3% (inactive) | –
Clc1nc(Cl)nc(Cl)n1 | 0.929% (inactive) | –
c1cc(OCC2CO2)ccc1Cc1ccc(OCC2CO2)cc1 (stereo not given) | – | 27.3 µM (active)
Nc1ccncc1 | – | inactive
O=P(Oc1ccccc1)(Oc1ccccc1)Oc1ccccc1 | 3.6% (inactive) | –
CC(C)=CC1C(C(=O)OCc2coc(Cc3ccccc3)c2)C1(C)C (stereo not given) | – | inactive
CCOC(=O)C(C)OC(=O)c1cc(Oc2ccc(C(F)(F)F)cc2Cl)ccc1[N+](=O)[O-] (stereo not given) | – | inactive
Cc1cc(C)cc(C)c1 | – | inactive
Cc1c(COC(=O)[C@@H]2[C@H](/C=C(\Cl)C(F)(F)F)C2(C)C)cccc1-c1ccccc1 | 21.3% (inactive) | –
CCOC(=S)S | – | 38.6 µM (active) and 20.6 µM (active)
c1ccc(NNc2ccccc2)cc1 | – | inactive
Nc1ccc(-c2ccccc2)cc1 | 4.02% (inactive) | –
CCCCNC(=O)n1c(NC(=O)OC)nc2ccccc21 | -8.84% (inactive) | –
COc1ccc(C=O)cc1 | – | inactive
Oc1c(Cl)c(Cl)c(Cl)c(Cl)c1Cl | – | inactive
COc1ccc(C(CN(C)C)C2(O)CCCCC2)cc1 (stereo not given) | – | inactive
CCCCC(CC)COC(=O)c1ccc(C(=O)OCC(CC)CCCC)c(C(=O)OCC(CC)CCCC)c1 (stereo not given) | – | inactive
CCCCCCCCCCCOC(=O)c1ccccc1C(=O)OCCCCCCCCCCC | – | inactive
C=C(C)C(=O)OCC1CO1 (stereo not given) | – | inactive
O=[N+]([O-])c1cccc2ccccc12 | – | inactive

Compound | viability change, negative = cytotoxic | Potency
CCCCCCCCOC(=O)c1ccccc1C(=O)OCCCCCCCC | – | inactive
CC1(C)C(C=C(Cl)Cl)C1C(=O)OC(C#N)c1cccc(Oc2ccccc2)c1 (stereo not given) | – | inactive
Cc1cc(Cl)ccc1OCCCC(=O)O | – | inactive
C=CCc1ccc(OC)cc1 | – | inactive
CCOP(=S)(OCC)O/N=C(\C#N)c1ccccc1 | – | inactive
Cc1ccc(N)c(N)c1 | -29.1% (inactive) | –
Nc1ccc(Cl)c(Cl)c1 | – | inactive
C[C@]12CCC(=O)C[C@@H]1CC[C@@H]1[C@@H]2CC[C@]2(C)[C@@H](O)CC[C@@H]12 | – | inactive
O=C(CCl)c1ccccc1 | -17% (inactive) | –
CC(C)c1ccc(CO)cc1 | – | inactive
O=C(Nc1ccc(Br)cc1)c1cc(Br)cc(Br)c1O | – | 30.5 µM (active)
OCC(O)CO | 1.85% (inactive) | –
CCCCOCCOP(=O)(OCCOCCCC)OCCOCCCC | – | inactive
CCC(C)c1cc([N+](=O)[O-])cc([N+](=O)[O-])c1O (stereo not given) | – | inactive and 43.3 µM (active)
CCCCC(CC)COC(=O)Cl (stereo not given) | – | inactive
CCCCN(CCCC)N=O | – | inactive
NNC(N)=S | – | 45 µM (active)
N#CCCCl | – | inactive
CC(C)N(C(=O)SCC(Cl)=C(Cl)Cl)C(C)C | – | inactive
CCC(CC)Nc1c([N+](=O)[O-])cc(C)c(C)c1[N+](=O)[O-] | – | inactive
